# Results as given in article PMC5700166.
# Target: GST-Hu-p50 (Homo sapiens, UniProt P19838 7-356)
# Experiment: protein-binding microarray (PBM); PBM: ~300 nM protein, 6 mM HEPES pH 7.8, 80 mM KCl, 0.5 mM EDTA, 0.5 mM EGTA, 6% glycerol, 35 ng/ul poly-dIdC, 1% milk, 1 h, room temperature; Ap Aiptasia and Nv Nematostella (sea anemones) / Co Capsaspora / Aq Amphimedon (sponge) / Dm Drosophila / Hu human; RHD is the Rel homology domain; high values mean tight binding
# Settings: dsDNA, one strand shown
# GST-Hu-p50, sequence (P19838 7-356): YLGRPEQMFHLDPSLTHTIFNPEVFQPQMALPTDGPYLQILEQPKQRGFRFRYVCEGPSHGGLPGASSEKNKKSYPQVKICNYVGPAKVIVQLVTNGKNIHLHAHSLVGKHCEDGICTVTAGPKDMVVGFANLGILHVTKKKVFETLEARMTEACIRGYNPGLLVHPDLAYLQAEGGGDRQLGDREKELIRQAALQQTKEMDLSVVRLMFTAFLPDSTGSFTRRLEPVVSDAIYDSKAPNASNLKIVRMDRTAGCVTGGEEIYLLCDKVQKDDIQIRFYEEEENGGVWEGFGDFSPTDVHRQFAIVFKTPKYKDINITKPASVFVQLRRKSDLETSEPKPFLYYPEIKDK
row,Sequence,binding signal [z-score]
1,CCGATTAACATCACGGAATTTTCTGATGTTAATCGGGTCTTGATTCGCTTGACGCTGCTG,1.13
2,CCGATTAACATCAGGAAAGTTCCTGATGTTAATCGGGTCTTGATTCGCTTGACGCTGCTG,1.06
3,CCGATTAACATCAAGGGAAAAAATGATGTTAATCGGGTCTTGATTCGCTTGACGCTGCTG,4.89
4,CCGATTAACATCACCCGAGTGCGTGATGTTAATCGGGTCTTGATTCGCTTGACGCTGCTG,1.1
5,CCGATTAACATCAGGAAAGTACCTGATGTTAATCGGGTCTTGATTCGCTTGACGCTGCTG,5.16
6,CCGATTAACATCAATTTTTTCCCTGATGTTAATCGGGTCTTGATTCGCTTGACGCTGCTG,4.43
7,CCGATTAACATCAATCAGCGGGGTGATGTTAATCGGGTCTTGATTCGCTTGACGCTGCTG,1.52
8,CCGATTAACATCAATTTATCCCCTGATGTTAATCGGGTCTTGATTCGCTTGACGCTGCTG,4.37
9,CCGATTAACATCAGATTATCCCCTGATGTTAATCGGGTCTTGATTCGCTTGACGCTGCTG,4.03
10,CCGATTAACATCATTCCACCAGGTGATGTTAATCGGGTCTTGATTCGCTTGACGCTGCTG,1.04
11,CCGATTAACATCAACGGGTCCCTTGATGTTAATCGGGTCTTGATTCGCTTGACGCTGCTG,1.31
12,CCGATTAACATCAATTAGGTGGGTGATGTTAATCGGGTCTTGATTCGCTTGACGCTGCTG,1.64
13,CCGATTAACATCAAATTTCCAGGTGATGTTAATCGGGTCTTGATTCGCTTGACGCTGCTG,1.2
14,CCGATTAACATCAGGGGAACTAATGATGTTAATCGGGTCTTGATTCGCTTGACGCTGCTG,4.28
15,CCGATTAACATCATGAAGACCCCTGATGTTAATCGGGTCTTGATTCGCTTGACGCTGCTG,1.77
16,CCGATTAACATCACGGAAATTTCTGATGTTAATCGGGTCTTGATTCGCTTGACGCTGCTG,1.83
17,CCGATTAACATCAAGGTATTTCCTGATGTTAATCGGGTCTTGATTCGCTTGACGCTGCTG,1.29
18,CCGATTAACATCAGGGGAACCTATGATGTTAATCGGGTCTTGATTCGCTTGACGCTGCTG,4.74
19,CCGATTAACATCAAGGAAATTCCTGATGTTAATCGGGTCTTGATTCGCTTGACGCTGCTG,1.33
20,CCGATTAACATCACCGTTTAGGTTGATGTTAATCGGGTCTTGATTCGCTTGACGCTGCTG,1.22

row,Sequence,binding signal [z-score]
1,CCGATTAACATCAGGACAATCCCTGATGTTAATCGGGTCTTGATTCGCTTGACGCTGCTG,1.84
2,CCGATTAACATCAGGGAGAGCCCTGATGTTAATCGGGTCTTGATTCGCTTGACGCTGCTG,2.37
3,CCGATTAACATCACGGGGTTGCCTGATGTTAATCGGGTCTTGATTCGCTTGACGCTGCTG,1.21
4,CCGATTAACATCAATGGAATTCCTGATGTTAATCGGGTCTTGATTCGCTTGACGCTGCTG,1.48
5,CCGATTAACATCAGGCATGCCCCTGATGTTAATCGGGTCTTGATTCGCTTGACGCTGCTG,1.89
6,CCGATTAACATCACGATTTTCCCTGATGTTAATCGGGTCTTGATTCGCTTGACGCTGCTG,3.78
7,CCGATTAACATCACCCCATCTCGTGATGTTAATCGGGTCTTGATTCGCTTGACGCTGCTG,1.44
8,CCGATTAACATCAGGCGGTAAGGTGATGTTAATCGGGTCTTGATTCGCTTGACGCTGCTG,1.29
9,CCGATTAACATCACACCCCAACATGATGTTAATCGGGTCTTGATTCGCTTGACGCTGCTG,1.05
10,CCGATTAACATCATGGGGTGTGCTGATGTTAATCGGGTCTTGATTCGCTTGACGCTGCTG,1.49
11,CCGATTAACATCACCTTTAGGAGTGATGTTAATCGGGTCTTGATTCGCTTGACGCTGCTG,1.11
12,CCGATTAACATCAAAAATTTCCTTGATGTTAATCGGGTCTTGATTCGCTTGACGCTGCTG,1.32
13,CCGATTAACATCACCGAACTAACTGATGTTAATCGGGTCTTGATTCGCTTGACGCTGCTG,1.23
14,CCGATTAACATCACCGGATTTCCTGATGTTAATCGGGTCTTGATTCGCTTGACGCTGCTG,2.28
15,CCGATTAACATCAAATAATTCCCTGATGTTAATCGGGTCTTGATTCGCTTGACGCTGCTG,5.03
16,CCGATTAACATCAGGGGATTAAATGATGTTAATCGGGTCTTGATTCGCTTGACGCTGCTG,4.87
17,CCGATTAACATCACCGGAATTTCTGATGTTAATCGGGTCTTGATTCGCTTGACGCTGCTG,2.22
18,CCGATTAACATCAGGAAGTTACCTGATGTTAATCGGGTCTTGATTCGCTTGACGCTGCTG,1.42
19,CCGATTAACATCACGGGATTTTCTGATGTTAATCGGGTCTTGATTCGCTTGACGCTGCTG,4
